Sampled rows, rich in hits. Any-hit rate of the full collection: about 0.9%.
A1 inhib – inducers of caspase activity in MEF A1-2A-BIM cells, primary screen, A1 inhibitor project, cell-based, CaspaseGlo luminescence. caspase-Glo luminescence, 3 h; percent of clofoctol signal, DMSO as zero. caspase activation, % (test concentration not listed). actives 0.51% (n = 21,000);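 active means most replicate scores above 10, or exactly half above 10 with mean activity above 10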;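 further: effector caspase 3 and 7 activity cleaving a DEVD luciferin substrate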
BJeLR viab HTS – BJeLR cell viability loss, primary screen, luminescence, CellTiterGlo ATP; BJeLR fibroblasts viability, 48 h; HRASV12, hTERT and SV40 LT/ST transformed; viability loss activity score, % (no concentration beside the values); actives 0.64% (n = 30,000); AID 2275, 2010; in the data active means viability loss activity score above about 50%;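 further: higher score means fewer live cells and less ATP luminescence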
* hit, by the source's call; ? = inconclusive; / = no result given.

SMILES	A1 inhib	BJeLR viab HTS
CC(=O)OC[C@]12[C@@H](OC(C)=O)C[C@@H]3[C@@H](OC(=O)c4ccccc4)[C@]1(OC3(C)C)[C@H](C)C[C@H](OC(=O)c1ccccc1)[C@@H]2OC(C)=O	-0.8	-2.0
COc1ccc(OCC(O)CNC(=O)c2cc(C(C)(C)C)nn2C)cc1 (stereo unspecified)	/	4.1
CCc1ccc(Nc2cc(C(=O)NCC(OC)OC)c3ccccc3n2)cc1	/	-0.8
COCCN1C(=O)c2ccccc2C(C(=O)NCCN2CCOCC2)C1c1cn(C)c2ccccc12 (stereo unspecified)	/	1.8
CC1=NNC(=O)/C1=C\c1cn(-c2ccccc2)nc1-c1ccc(F)cc1	95.8*	88.4*
FC(F)(F)c1nc(NCCc2ccccc2)nc2c1CCCCC2	/	4.7
O=C(/C=c1\[nH]/c(=C/c2ccc(F)cc2)c(=O)[nH]c1=O)c1ccccc1	11.9*	70.2*
Cc1cc(C)c(C#N)c(Sc2ncnc3c2nnn3Cc2ccccc2)n1	9.8*	32.5
O=C(CCC1CCCCC1)Nc1ccc(-c2cn3cccnc3n2)cc1	/	-5.8
COC(=O)Cn1c(Cl)nc2c1c(=O)n(C)c(=O)n2C	0.0	0.7
O=C1c2ccccc2C(Nc2ccccc2)N1Cc1ccccc1 (stereo unspecified)	/	1.2
CC(=O)OC[C@]12[C@H](OC(C)=O)[C@H](OC(C)=O)[C@@H]3[C@@H](OC(C)=O)[C@@]14O[C@@]3(C)COC(=O)c1ncccc1CC[C@H](C)C(=O)O[C@@H]([C@H](O)[C@@H]2OC(=O)c1ccccc1)[C@]4(C)O	2.4	50.7*
C[C@@H]1CN([C@H](C)CO)C(=O)c2cc(N(C)C)ccc2O[C@@H]1CN(C)Cc1ccc(C(=O)Nc2ccccc2N)cc1	/	54.1*
O=C(CCC(=O)N1CCOCC1)Nc1c(F)c(F)nc(N2CCOCC2)c1F	0.5	3.1
CCOC(=O)C1=C(c2ccccc2)Nc2ncnn2C1c1ccc(OCc2ccccc2)cc1 (stereo unspecified)	/	2.5
Cc1ccc(-n2c(=O)c3ccc(C(=O)NCc4ccco4)cc3n(Cc3cccc(C)c3)c2=O)cc1	/	6.0
CCc1c(C)c(C#N)c2nc3ccccc3n2c1NCCC(C)C	0.2	-2.9
CC1(C)CC[C@]2(C(=O)OC3OC(CO)C(O)C(O)C3O)CC[C@]3(C)C(=CCC4[C@@]5(C)CC[C@H](OC6OC(C(=O)O)C(O)C(O)C6O)C(CO)(CO)C5CC[C@]43C)[C@@H]2C1 (stereo partly specified)	1.6	132.9*
CCOC(=O)Cn1c(=O)oc2cc(S(=O)(=O)N(C)CCC#N)ccc21	/	-4.8
Cc1[nH]c2ccccc2c1C(c1c(C)[nH]c2ccccc12)C(C)C	-0.2	-1.7
Cc1c(Cc2ccccc2)c(Cl)n2c(nc3ccccc32)c1C#N	1.7	63.9*
O=C(/C=C\c1ccccc1)Nc1ccc(-c2cn3cccnc3n2)cc1	/	-0.8
C[C@@H]1O[C@@H](O[C@H]2[C@H](O[C@H]3CC[C@@]4(C)C(CC[C@]5(C)C4CC=C4[C@@H]6CC(C)(C)CC[C@]6(C(=O)O[C@@H]6O[C@H](CO[C@@H]7O[C@H](CO)[C@@H](O)[C@H](O)[C@H]7O)[C@@H](O)[C@H](O)[C@H]6O)CC[C@]45C)[C@]3(C)CO)OC[C@H](O)[C@@H]2O)[C@H](O)[C@H](O)[C@H]1O (stereo partly specified)	0.2	-4.0
CCOC(=O)c1c(C)oc2c1c(C=NCCc1c[nH]c3ccccc13)c(O)c1ccccc12	/	-0.5
CN1CCN(S(=O)(=O)c2ccc(Br)cc2)CC1	0.4	9.2
SMILES	A1 inhib	BJeLR viab HTS
Cc1ccc(-c2nsc(SCC(=O)c3ccc(Cl)cc3)n2)cc1	-0.5	-0.9
Cn1c(=O)oc2cc(S(=O)(=O)N3CCC(C(=O)NCCc4ccc(Cl)cc4)CC3)ccc21	/	-3.6
Cc1ccccc1NC(=O)Nc1ccc(OCc2ccccc2)cc1	-5.4	13.6
COCCN1C(=O)c2ccccc2C(C(=O)Nc2ccc(C(C)C)cc2)C1c1ccc(F)cc1 (stereo unspecified)	/	-3.5
C=C(CO)C(=O)O[C@H]1CC(=C)[C@@H]2CC(=O)[C@H](C)[C@@H]2[C@H]2OC(=O)C(=C)[C@@H]21	0.4	68.6*
Cc1cc(C)cc(NC(=O)Cn2c(=O)c3cccn3c3ccccc32)c1	55.7*	16.9
CSC(SC)=C(C#N)C(=O)c1cccc(C(F)(F)F)c1	47.7*	?
CCN(CC)c1cc(C)c2cc(NC(=O)/C(C)=C\c3ccccc3)ccc2n1	/	4.4
CN(C)c1ncnc2c1ncn2C1OC(CO)C(N)C1O (stereo unspecified)	0.8	19.6
